Test [1] concerns Wnt5a (protein binding on small-molecule microarray). As to the kind of experiment: Wnt5a binders on small-molecule microarray, primary screen, biophysical, 635/667 nm fluorescence (AID 1142).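 Note: fluorescence read at 667 nm with signal to noise per printed feature.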 The following applies: 635 nm fluorescence, higher = more signal.
Test [2] is described as follows: cell viability in Huh7 cells, primary screen, cytotoxicity control for HCV replication inhibitor project, CellTiter-Glo luminescence, basal, 48 h (AID 1143).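 Note: Huh7 hepatoma cells carrying a hepatitis C replication reporter with no stimulus; test concentration not given here.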 The conditions noted are these: Huh7 HCV replicon, higher = more signal, called active from +8 up or from −8 down. A general note: ATP-based viability assays read luminescence as a measure of living cells.
The nature of test [3]: P. aeruginosa biofilm formation inhibitors, primary screen, PAO1 strain, BacTiter-Glo luminescence, LB-PBS (AID 1144). The following applies: 12 h, higher = more signal.
A short description of test [4]: CREB reporter modulators without forskolin, primary screen, cell-based, PC12, CRE-LacZ reporter, unstimulated (AID 1145). The conditions noted are these: no forskolin, luminescence, 4.5 h, higher = more signal, called active from +8 up or from −8 down.
Test [5] is described as follows: CREB reporter modulators under forskolin, primary screen, cell-based, PC12, CRE-LacZ reporter, forskolin-stimulated (AID 1146).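 Note: PC12 cells with 6xCRE LacZ reporter stimulated by forskolin 10 µM; beta-galactosidase reporter signal reflecting CREB driven transcription.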 The conditions noted are these: luminescence, 4.5 h, higher = more signal, called active from +8 up or from −8 down.
Test [6] concerns the target Streptavidin (Streptomyces avidinii) (UniProt P22629). As to the kind of experiment: streptavidin binders on small-molecule microarray, primary screen, artefact control for SMM compound annotation, biophysical, 635/667 nm fluorescence (AID 1147).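 Note: signal reflects streptavidin binding to arrayed compounds as a control protein.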 The following applies: streptavidin binding, higher = more signal.
Test [7] can be described thus: small-molecule binders of probe aInhba, primary screen, biochemical, small-molecule microarray, 635/667 nm fluorescence (AID 1148).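 Note: score merges 667nm spot fluorescence with signal-to-noise for antibody binding to printed compounds.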 The following applies: higher = more signal.
Test [8] concerns the target Torsin-1A (Homo sapiens) (UniProt O14656). As to the kind of experiment: torsin A binders from cell lysate, primary screen, small-molecule microarray, wild-type, 635/667 nm (AID 1149). The following applies: COS7 hTOR1A-WT lysate, 635 nm fluorescence, higher = more signal.
Test [9] shares this target. As to the kind of experiment: small-molecule binders of mutant TOR1A in lysate, primary screen, cell lysate, small-molecule microarray, COS7 lysate, 635/667 nm fluorescence (AID 1150).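 Note: score pools 667 nm emission and signal to noise measuring lysate protein binding.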 The following applies: COS7 hTOR1A mutant lysate, 635 nm fluorescence, higher = more signal.
Test [10] concerns Sonic hedgehog protein (Shh). Briefly: small-molecule binders of Shh protein, primary screen, biochemical, small-molecule microarray, 635/667 nm fluorescence (AID 1151).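 Note: Shh protein binding to compounds spotted on small-molecule microarray slides; score combines spot fluorescence intensity with signal-to-noise across triplicate slides.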 The conditions noted are these: small-molecule microarray binding, 635 nm fluorescence; higher = more signal.
Test [11] in a line: E. coli DRC41 culture turbidity changes, primary screen, E. coli filamentation inducer project, strain DRC41, OD650, 48 h (AID 1152).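 Note: E. coli MC1000 strain DRC41 lacking acrAB efflux pump and sulA.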 The following applies: E. coli DRC41 (acrAB sulA), higher = more signal, called active from +8 up or from −8 down.
Test [12] can be described thus: small-molecule binders of probe aLefty1, primary screen, biochemical, small-molecule microarray, 635/667 nm fluorescence (AID 1153).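 Note: score merges spot fluorescence with signal-to-noise ratio from the scanned slide images.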 The conditions noted are these: higher = more signal.
Test [13] is described as follows: PSAC antagonists in infected red cells, primary screen, cell-based, P. falciparum Indochina, OD700, 1 h (AID 1154). The conditions noted are these: P. falciparum Indochina infected RBC osmotic lysis, higher = more signal, called active from +8 up or from −8 down.
Test [14] can be described thus: PSAC antagonists in infected red cells, primary screen, cell-based, P. falciparum Indochina, OD700, 2 h (AID 1155).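 Note: lysis reports solute entry through the parasite surface anion channel PSAC; channel blockers reduce lysis of infected cells.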 The conditions noted are these: P. falciparum Indochina infected erythrocytes, osmotic lysis OD700; higher = more signal, called active from +8 up or from −8 down.
Test [15] is described as follows: osmotic lysis modulators in infected erythrocytes, primary screen, PSAC antagonist project, cell-based, P. falciparum Indochina, OD700, 3 h (AID 1156). The following applies: higher = more signal, called active from +8 up or from −8 down.
The nature of test [16]: PSAC antagonists in infected red cells, primary screen, cell-based, P. falciparum Indochina, OD700, 18 h (AID 1157). The following applies: P. falciparum Indochina infected erythrocytes, osmotic lysis OD700, 18 h; higher = more signal, called active from +8 up or from −8 down.
The nature of test [17]: modulators of S6 phosphorylation in cells, primary screen, cell-based, A549, cytoblot, luminescence, serum-stimulated (AID 1158).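 Note: serum-stimulated A549 lung adenocarcinoma cells; signal is phosphorylated S6 detected by cytoblot immunostaining with HRP secondary.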 The conditions noted are these: A549 phospho-S6 cytoblot, 5 h, higher = more signal.
In test [18] the target is NADPH oxidase 2 (Homo sapiens) (UniProt P04839). As to the kind of experiment: NOX2-dependent H2O2 signal modulators, primary screen, NOX inhibitor project, cell-based, HEK293-NOX2, PMA-stimulated, Amplex Red fluorescence (AID 1159). Note: test concentration not given here. The following applies: 45 min, higher = more signal, called active from +8 up or from −8 down.
NADPH oxidase 2 (Homo sapiens), sequence (P04839 whole entry, looked up): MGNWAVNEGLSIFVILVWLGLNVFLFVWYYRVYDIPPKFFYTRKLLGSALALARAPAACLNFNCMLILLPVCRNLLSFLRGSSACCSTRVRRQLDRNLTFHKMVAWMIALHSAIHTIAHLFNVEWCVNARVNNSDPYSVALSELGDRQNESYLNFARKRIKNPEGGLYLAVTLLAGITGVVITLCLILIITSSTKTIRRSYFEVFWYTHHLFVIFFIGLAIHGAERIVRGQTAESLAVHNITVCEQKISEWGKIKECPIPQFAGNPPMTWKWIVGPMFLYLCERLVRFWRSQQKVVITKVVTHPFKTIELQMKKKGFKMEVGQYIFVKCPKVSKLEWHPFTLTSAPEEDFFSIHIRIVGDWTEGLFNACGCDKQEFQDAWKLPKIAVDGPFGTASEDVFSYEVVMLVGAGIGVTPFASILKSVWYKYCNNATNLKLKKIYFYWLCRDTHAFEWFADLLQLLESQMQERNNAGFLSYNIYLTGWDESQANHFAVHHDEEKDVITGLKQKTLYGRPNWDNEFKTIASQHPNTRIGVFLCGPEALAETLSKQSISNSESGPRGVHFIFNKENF
The target in test [19] is NADPH oxidase 4 (Homo sapiens) (UniProt Q9NPH5). Briefly: NOX4-dependent H2O2 signal modulators, primary screen, NOX inhibitor project, cell-based, HEK293-NOX4, tetracycline-induced, Amplex Red fluorescence (AID 1160). The conditions noted are these: 45 min, higher = more signal, called active from +8 up or from −8 down.
NADPH oxidase 4 (Homo sapiens), sequence (Q9NPH5 whole entry, looked up): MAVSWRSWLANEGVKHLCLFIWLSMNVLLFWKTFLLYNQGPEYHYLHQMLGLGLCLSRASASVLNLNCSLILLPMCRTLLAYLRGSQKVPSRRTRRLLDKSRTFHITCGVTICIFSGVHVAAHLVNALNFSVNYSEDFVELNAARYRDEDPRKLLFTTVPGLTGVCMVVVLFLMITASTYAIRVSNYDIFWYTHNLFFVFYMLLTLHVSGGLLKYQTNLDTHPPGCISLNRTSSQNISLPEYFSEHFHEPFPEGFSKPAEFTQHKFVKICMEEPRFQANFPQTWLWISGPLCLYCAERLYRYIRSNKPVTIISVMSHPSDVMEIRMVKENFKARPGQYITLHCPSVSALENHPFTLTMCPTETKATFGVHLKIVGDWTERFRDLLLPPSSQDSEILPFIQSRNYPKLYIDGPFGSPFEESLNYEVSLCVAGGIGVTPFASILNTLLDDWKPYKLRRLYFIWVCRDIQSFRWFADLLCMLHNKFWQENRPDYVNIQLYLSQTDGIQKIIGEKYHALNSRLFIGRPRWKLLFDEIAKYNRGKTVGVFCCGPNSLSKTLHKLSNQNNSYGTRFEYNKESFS
The target of test [20] is NADPH oxidase 5 (Homo sapiens) (UniProt Q96PH1). Briefly: NOX5-dependent H2O2 signal modulators, primary screen, NOX inhibitor project, cell-based, HEK293-NOX5, Amplex Red fluorescence (AID 1161). The conditions noted are these: HEK293-NOX5, ionomycin, 45 min, higher = more signal.
NADPH oxidase 5 (Homo sapiens), sequence (Q96PH1 whole entry, looked up): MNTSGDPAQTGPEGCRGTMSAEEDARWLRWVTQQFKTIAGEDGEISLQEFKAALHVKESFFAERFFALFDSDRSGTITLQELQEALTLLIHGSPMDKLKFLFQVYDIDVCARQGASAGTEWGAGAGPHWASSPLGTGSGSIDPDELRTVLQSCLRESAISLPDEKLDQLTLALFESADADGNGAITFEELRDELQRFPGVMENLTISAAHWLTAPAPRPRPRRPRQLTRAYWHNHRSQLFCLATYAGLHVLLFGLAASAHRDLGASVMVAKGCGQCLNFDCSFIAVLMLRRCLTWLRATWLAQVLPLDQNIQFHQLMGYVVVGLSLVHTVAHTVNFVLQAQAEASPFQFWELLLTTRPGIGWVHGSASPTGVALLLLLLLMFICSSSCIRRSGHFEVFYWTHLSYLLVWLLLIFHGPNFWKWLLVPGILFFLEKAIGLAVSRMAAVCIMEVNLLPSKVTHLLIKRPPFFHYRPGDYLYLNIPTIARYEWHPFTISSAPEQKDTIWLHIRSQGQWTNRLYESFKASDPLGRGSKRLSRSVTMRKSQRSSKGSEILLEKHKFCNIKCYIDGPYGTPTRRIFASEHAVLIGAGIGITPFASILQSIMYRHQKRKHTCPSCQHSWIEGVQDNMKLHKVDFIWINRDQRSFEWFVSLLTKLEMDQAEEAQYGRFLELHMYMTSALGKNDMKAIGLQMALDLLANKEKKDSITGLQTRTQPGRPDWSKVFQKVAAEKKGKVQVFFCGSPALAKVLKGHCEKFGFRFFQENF

The source of these data is PubChem BioAssay.

The source made the active and inactive calls. Unless noted, the rule behind the calls is not given here.

Torsin-1A (Homo sapiens), sequence (O14656 whole entry, looked up): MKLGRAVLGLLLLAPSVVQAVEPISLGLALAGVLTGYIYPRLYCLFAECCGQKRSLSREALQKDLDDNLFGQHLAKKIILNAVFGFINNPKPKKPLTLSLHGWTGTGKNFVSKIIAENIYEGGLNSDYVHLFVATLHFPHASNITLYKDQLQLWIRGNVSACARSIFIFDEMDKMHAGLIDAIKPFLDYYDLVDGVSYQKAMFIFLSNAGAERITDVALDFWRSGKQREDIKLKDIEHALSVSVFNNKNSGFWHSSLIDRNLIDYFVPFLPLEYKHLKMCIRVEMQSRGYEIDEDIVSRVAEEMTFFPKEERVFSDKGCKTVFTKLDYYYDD
Streptavidin (Streptomyces avidinii), sequence (P22629 whole entry, looked up): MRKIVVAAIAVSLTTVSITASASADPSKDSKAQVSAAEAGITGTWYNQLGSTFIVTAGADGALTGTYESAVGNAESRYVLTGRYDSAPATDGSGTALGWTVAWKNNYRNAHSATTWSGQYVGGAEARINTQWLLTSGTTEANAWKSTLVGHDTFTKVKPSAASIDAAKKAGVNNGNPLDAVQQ

Take `COCCOC(=O)N1C(=O)[C@@]2(c3cc(C#CC4(O)CCCCCC4)ccc31)[C@H](C(=O)N1CCc3cc(OC)c(OC)cc3C1)[C@H]1C(=O)O[C@H](c3ccccc3)[C@H](c3ccccc3)N1[C@@H]2c1ccc(OCCO)cc1`: the composite z-score is 0.536 in [1]; 1.04 in test [6]; -0.0736 in test [7]; 0.71 in the test with Torsin-1A (Homo sapiens) [8]; 0.362 with Torsin-1A (Homo sapiens) [9]; 1.58 in test [10]. Also, in test [12], the composite z-score was -0.469. Also, the z-score is -1.38 (inactive) in test [2]; -0.555 (inactive) in [3]; -0.465 (inactive) in test [4]; 0.581 (inactive) in test [5]; -0.073 (inactive) in [11]; 7.39 (inactive) in test [13]. In addition, the z-score in test [14] was 2.64 (inactive); in test [15] it was 1.41 (inactive); in test [16] it was 1.64 (inactive); in test [17], 0.272; in test [18], 1.6 (inactive); in test [19], 0.614 (inactive). The z-score in test [20] was found to be 1.74.

Regarding `CCCC[C@@H](O)C1=C(COc2ccccc2)C[C@H]2C(=O)N(Cc3ccccc3)C(=O)[C@H]2[C@H]1CO`, the composite z-score in test [1] is -0.143; in test [6], -0.0098; in test [7], -0.239; in the test with Torsin-1A (Homo sapiens) [8], -0.152; with Torsin-1A (Homo sapiens) [9], 0.107; in test [10], 0.491. The molecule further displayed a composite z-score in test [12] of -0.0564. Besides, the z-score is -2.03 (inactive) in [2]; 0.436 (inactive) in [3]; 7.39 (inactive) in [4]; -0.695 (inactive) in [5]; 0.232 (inactive) in test [11]; 13.9 (active) in test [13]. Also, the z-score in test [14] was 1.59 (inactive); in test [15], -1.11 (inactive); in test [16] it was 0.967 (inactive); in test [17] it was -0.326; in test [18], -0.77 (inactive); in test [19], -0.286 (inactive). This molecule also had a z-score in test [20] of -0.695.

In the case of `C=CCC(OC(C)=O)[C@@H]1[C@@H](N(Cc2cc3ccccc3o2)C(=O)Cc2ccc(F)cc2)c2cc(OCCCO)ccc2N1C(=O)Cc1ccc2ccccc2c1` (stereo not given in full), the composite z-score is -0.314 in test [1]; 0.655 in test [6]; -0.0963 in test [7]; -1.16 with Torsin-1A (Homo sapiens) [8]; -0.337 with Torsin-1A (Homo sapiens) [9]; 0.0162 in test [10]. In test [12], this molecule displayed a composite z-score of 0.051. Also, the z-score in [2] is -0.327 (inactive); in test [3] it was -0.467 (inactive); in [4], 2.08 (inactive); in test [5] it was 0.926 (inactive); in [11], -1.06 (inactive); in [13], 1.23 (inactive). Further, the z-score in test [14] was 0.62 (inactive); in test [15] it was -0.621 (inactive); in [16], 0.184 (inactive); in test [17] it was -0.213; in test [18] it was 0.682 (inactive); in test [19] it was 0.88 (inactive). In [20], the z-score amounted to 1.86.

On to `C=CCNC(=O)[C@@H]1[C@H]2C(=O)O[C@H](c3ccccc3)[C@H](c3ccccc3)N2[C@H](c2ccccc2OCCO)[C@@]12C(=O)Nc1ccc(C#CCC(C(=O)OC)C(=O)OC)cc12`, for which the composite z-score came out at 0.0142 in test [1]; 0.0625 in test [6]; 0.84 in [7]; 0.834 with Torsin-1A (Homo sapiens) [8]; 0.566 in the test with Torsin-1A (Homo sapiens) [9]; 0.499 in test [10]. In addition, the composite z-score in test [12] was determined as 0.666. In addition, the z-score in test [2] is -6.3 (inactive); in [3], 0.616 (inactive); in test [4] it was -0.191 (inactive); in test [5], -1.03 (inactive); in test [11] it was -0.79 (inactive); in [13] it was 4.93 (inactive). Moreover, the z-score is 1.81 (inactive) in test [14]; 0.622 (inactive) in test [15]; 1.36 (inactive) in test [16]; -0.304 in test [17]; 0.21 (inactive) in [18]; 0.161 (inactive) in [19]. The same molecule showed a z-score in test [20] of 1.98.

In the case of `C=CC[C@@]1(C(=O)NCCCOC)N=C(c2ccc(OCCCO)cc2)O[C@@H]1c1ccccc1`, the composite z-score in test [1] is 0.452; in test [6], 0.428; in test [7] it was 0.771; with Torsin-1A (Homo sapiens) [8], 0.478; with Torsin-1A (Homo sapiens) [9], 1.3; in test [10], -0.499. The composite z-score in test [12] came to 0.611. Also, the z-score in [2] was -1.92 (inactive); in test [3] it was 0.305 (inactive); in test [4], 1.51 (inactive); in test [5] it was -0.68 (inactive); in test [11], 1.3 (inactive); in [13], 21.7 (active). Moreover, the z-score is 7.55 (inactive) in test [14]; 1.32 (inactive) in [15]; 0.406 (inactive) in [16]; 1.54 in test [17]; -0.393 (inactive) in test [18]; 0.523 (inactive) in test [19]. Further, in test [20], the z-score came out at 0.754.
